Experimental data as given in PubChem BioAssay AID1159580 (chemical genetic matrix, 2015).
Out of some 5,500 compounds screened, about 2,000 (36%) were called active. Another 18% or so got no clear call; they are omitted. No stated cut-off is given here; in the data, active means normalized growth mostly below about 0.91 (no sharp cut-off); inconclusive means no clear call, values can overlap the other calls; inactive means mostly above about 0.92. The list shows a part of the results.

Test: chemical genetic growth profiling, strain panel (AID 1159580);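 further: tested at 20 µM; growth read once vehicle control cultures reached saturation at 30 °C; 1 = growth at the plate median or of vehicle wells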
Conditions: S. cerevisiae deletion strains, growth OD
[1] = locus YAL013W, strain DEP1, stronger effect = lower value
[2] = locus YMR307W, strain GAS1, stronger effect = lower value
[3] = locus YNL128W, strain TEP1, stronger effect = lower value
[4] = locus YNL153C, strain GIM3, stronger effect = lower value
[5] = locus YNL322C, strain KRE1, stronger effect = lower value
[6] = locus YPL055C, strain LGE1, stronger effect = lower value
[7] = locus YAL040C, strain CLN3, stronger effect = lower value
[8] = locus YCL061C, strain MRC1 (second series), stronger effect = lower value
[9] = locus YDR363W, strain ESC2, stronger effect = lower value
[10] = locus YER002W, strain NOP16, stronger effect = lower value
[11] = locus YGR078C, strain PAC10, stronger effect = lower value
[12] = locus YGR229C, strain SMI1, stronger effect = lower value
[13] = locus YNL175C, strain NOP13, stronger effect = lower value
[14] = locus YNL197C, strain WHI3, stronger effect = lower value
[15] = locus YNL224C, strain SQS1, stronger effect = lower value
[16] = locus YOR083W, strain WHI5 (second series), stronger effect = lower value
[17] = locus YPL241C, strain CIN2, stronger effect = lower value
[18] = locus YDR150W, strain NUM1, stronger effect = lower value

Measured: normalized growth

CC1=CC(=O)C2=C(C)CC[C@@H]3[C@H](OC(=O)[C@H]3C)[C@@H]12
inactive: [1] 1 | locus YBR021W, strain FUR4, stronger effect = lower value 0.965 | locus YBR229C, strain ROT2, stronger effect = lower value 0.987 | locus YCL029C, strain bik1, stronger effect = lower value 0.975 | locus YDL035C, strain GPR1, stronger effect = lower value 0.998 | locus YDL074C, strain BRE1, stronger effect = lower value 0.986 | locus YDL101C, strain DUN1, stronger effect = lower value 0.995 | locus YDL185W, strain tfp1, stronger effect = lower value 0.978 | locus YDL192W, strain arf1, stronger effect = lower value 1.01 | locus YDR101C, strain arx1, stronger effect = lower value 0.981 | locus YDR162C, strain NBP2, stronger effect = lower value 1.01 | locus YDR318W, strain mcm21, stronger effect = lower value 1 | locus YDR388W, stronger effect = lower value 0.981 | locus YDR502C, strain sam2, stronger effect = lower value 0.983 | locus YEL061C, strain CIN8, stronger effect = lower value 0.997 | locus YER110C, stronger effect = lower value 0.979 | locus YER155C, strain BEM2, stronger effect = lower value 0.987 | locus YER167W, strain BCK2, stronger effect = lower value 0.992 | locus YGL078C, strain dbp3, stronger effect = lower value 0.977 | locus YGL086W, strain mad1, stronger effect = lower value 0.979 | locus YGL248W, strain PDE1, stronger effect = lower value 1.01 | locus YGR135W, strain pre9, stronger effect = lower value 0.997 | locus YGR252W, strain gcn5, stronger effect = lower value 1.07 | locus YHR030C, strain SLT2, stronger effect = lower value 0.99 | locus YHR079C, strain IRE1 (second series), stronger effect = lower value 0.985 | locus YHR094C, strain hxt1, stronger effect = lower value 0.991 | locus YHR129C, strain ARP1, stronger effect = lower value 0.997 | locus YHR200W, strain rpn10, stronger effect = lower value 0.998 | locus YIL066C, strain RNR3, stronger effect = lower value 0.999 | locus YIL073C, strain SPO22, stronger effect = lower value 0.99 | locus YIL125W, strain kgd1, stronger effect = lower value 0.986 | locus YIR030C, strain dcg1, stronger effect = lower value 0.985 | locus YJL095W, strain BCK1, stronger effect = lower value 1.04 | locus YJL134W, strain LCB3, stronger effect = lower value 0.992 | locus YJL168C, strain set2, stronger effect = lower value 0.984 | locus YJL187C, strain SWE1 (second series), stronger effect = lower value 1.01 | locus YJR043C, strain POL32, stronger effect = lower value 1.01 | locus YKL009W, strain mrt4, stronger effect = lower value 1 | locus YKL068W, stronger effect = lower value 0.985 | locus YKL085W, strain MDH1 (second series), stronger effect = lower value 0.995 | locus YKL085W, strain MDH1, stronger effect = lower value 0.995 | locus YKL190W, strain CNB1, stronger effect = lower value 1.01 | locus YKR001C, strain vps1, stronger effect = lower value 0.965 | locus YLR039C, strain RIC1, stronger effect = lower value 1.02 | locus YLR058C, strain SHM2, stronger effect = lower value 1 | locus YLR102C, strain apc9, stronger effect = lower value 0.981 | locus YLR262C, strain YPT6, stronger effect = lower value 1.01 | locus YLR268W, strain sec22, stronger effect = lower value 0.976 | locus YLR330W, strain CHS5, stronger effect = lower value 0.993 | locus YLR342W, strain FKS1 (second series), stronger effect = lower value 0.989 | locus YLR371W, strain rom2, stronger effect = lower value 0.959 | locus YLR418C, strain cdc73, stronger effect = lower value 1.01 | locus YML016C, strain PPZ1, stronger effect = lower value 0.99 | locus YML032C, strain rad52, stronger effect = lower value 1.01 | locus YML124C, strain tub3, stronger effect = lower value 0.989 | locus YMR078C, strain ctf18, stronger effect = lower value 1 | locus YMR223W, strain ubp8, stronger effect = lower value 1.03 | [2] 1 | locus YNL067W, strain RPL9B, stronger effect = lower value 1.02 | [3] 0.984 | [4] 1.01 | locus YNL233W, strain BNI4, stronger effect = lower value 1 | locus YNL250W, strain rad50, stronger effect = lower value 0.995 | locus YNL271C, strain bni1, stronger effect = lower value 0.984 | locus YNL298W, strain CLA4, stronger effect = lower value 0.99 | locus YNL307C, strain MCK1, stronger effect = lower value 0.971 | [5] 1 | locus YNR052C, strain pop2, stronger effect = lower value 0.996 | locus YOL012C, strain htz1 0.989 | locus YOL147C, strain pex11, stronger effect = lower value 0.987 | locus YOR061W, strain CKA2, stronger effect = lower value 0.992 | locus YOR069W, strain VPS5, stronger effect = lower value 0.986 | locus YOR136W, strain idh2, stronger effect = lower value 0.971 | locus YOR144C, strain elg1, stronger effect = lower value 0.988 | locus YOR184W, strain ser1, stronger effect = lower value 0.974 | locus YOR316C, strain cot1, stronger effect = lower value 0.984 | [6] 0.999 | locus YPR119W, strain clb2, stronger effect = lower value 1 | locus YPR141C, strain kar3, stronger effect = lower value 0.98 | locus YPR163C, strain tif3, stronger effect = lower value 0.978 | locus YPR167C, strain met16, stronger effect = lower value 1.02 | strain wtn01, stronger effect = lower value 0.971

N#C/C(=C/c1ccc(O)c(O)c1)C(N)=S
inactive: [1] 0.959 | [7] 0.973 | [8] 0.997 | [10] 0.995 | [11] 0.995 | [12] 0.972 | locus YMR263W, strain SAP30, stronger effect = lower value 0.956 | [2] 1 | [4] 0.988 | [13] 0.977 | [14] 0.98 | [15] 0.985 | [16] 0.958 | [17] 0.975
active: [9] 0.73

N#C/C(=C\c1ccc(O)c(O)c1)C(=O)c1ccc(O)c(O)c1
inactive: [7] 1 | [8] 0.995 | [18] 0.997 | [9] 0.994 | [10] 1.02 | [11] 0.99 | [12] 1.03 | [2] 0.99 | [4] 1.04 | [13] 0.961 | [14] 0.994 | [15] 1 | [5] 0.99 | [16] 0.999 | [17] 0.991

N#C/C(=C\c1ccc(O)c(O)c1)C(=O)NCCCc1ccccc1
inactive: [7] 0.98 | [8] 1 | [18] 0.991 | [9] 1.01 | [10] 0.993 | [11] 1 | [12] 0.941 | [2] 0.996 | [3] 0.996 | [13] 0.998 | [14] 1.01 | [15] 1 | [5] 1 | [16] 1.01 | [6] 0.991
